# Results published in PubChem BioAssay AID1345085 (National Center for Advancing Translational Sciences (NCATS), 2018).
# Results filed as inconclusive are left out. A number with no mark means an inactive call. The source made the active and inactive calls. The call rests on the fitted dose curve; in most records, active means well fitted cell-killing curve with a large enough effect; inconclusive means small, poorly fitted or top-dose-only effect, or effect the other way; inactive means no such curve, though single readings can be large or run the other way.
# Test system: Tov-21-G
# Test: Confirmatory qHTS for gynecologic anti-cancer compounds from libraries of approved drugs and bioactive compounds; further: nearly all actives have a fitted effect of over 55% in size
# Details: gynecologic cancer cell panel viability, ATPlite luminescence, 48 h; series mostly up to 57.7 µM; activity change, negative = viability loss: at the top concentration
# Outline: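 Cells (1,000/well) plated 16 h, then exposed 48 h at 37 °C to 11 concentrations (1:3) from 57.5 uM to 0.977 nM. Viability by ATPlite luminescence after 15 min; IC50 derived, with HEK 293T used for selectivity index.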
# On the % scale 0 is the no-effect control and ±100 the full control effect; potency means the concentration at half of the fitted maximal effect.
Structure (SMILES),Potency,"activity change, negative = viability loss [%]"
CC(=O)c1cnc2ccc(-c3cc(Cl)c(O)c(Cl)c3)nc2c1NC1CCC(CN(C)C)CC1 (stereo unspecified),0.559 µM (active),–
CCc1c2c(nc3ccc(O)cc13)-c1cc3c(c(=O)n1C2)COC(=O)[C@]3(O)CC,1.09 µM (active),–
CC(C)n1c(/C=C/[C@@H](O)C[C@@H](O)CC(=O)O)c(-c2ccc(F)cc2)c2ccccc21,–,-20.4
COc1cccc2c1C(=O)c1c(O)c3c(c(O)c1C2=O)C[C@@](O)(C(=O)CO)C[C@@H]3O[C@H]1C[C@H](N)[C@H](O[C@@H]2CCCCO2)[C@H](C)O1,8.63 µM (active),–
O=C(c1ccc(F)c(F)c1Nc1ccc(I)cc1F)N1CC(O)([C@@H]2CCCCN2)C1,9.68 µM (active),–
CCC1=CC2CN(C1)Cc1c([nH]c3ccccc13)[C@@](C(=O)OC)(c1cc3c(cc1OC)N(C)[C@H]1[C@@](O)(C(=O)OC)[C@H](OC(C)=O)[C@]4(CC)C=CCN5CC[C@]31[C@@H]54)C2 (stereo partly specified),2.37 µM (active),–
